A selection: hits, their analogues and other compounds. The true share with any hit is near 2.4%.
D2 PAM-1: positive allosteric modulators of human D2 dopamine receptor; P14416; HEK293 T-REx D2, calcium flux, EC20 dopamine potentiation; potentiation, % at 10 µM; hit rate 0.34% among 340,000;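 active means potentiation over 3 SD above the plate norm, cut at about 30% in these data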
Target sequence (P14416 whole entry, looked up): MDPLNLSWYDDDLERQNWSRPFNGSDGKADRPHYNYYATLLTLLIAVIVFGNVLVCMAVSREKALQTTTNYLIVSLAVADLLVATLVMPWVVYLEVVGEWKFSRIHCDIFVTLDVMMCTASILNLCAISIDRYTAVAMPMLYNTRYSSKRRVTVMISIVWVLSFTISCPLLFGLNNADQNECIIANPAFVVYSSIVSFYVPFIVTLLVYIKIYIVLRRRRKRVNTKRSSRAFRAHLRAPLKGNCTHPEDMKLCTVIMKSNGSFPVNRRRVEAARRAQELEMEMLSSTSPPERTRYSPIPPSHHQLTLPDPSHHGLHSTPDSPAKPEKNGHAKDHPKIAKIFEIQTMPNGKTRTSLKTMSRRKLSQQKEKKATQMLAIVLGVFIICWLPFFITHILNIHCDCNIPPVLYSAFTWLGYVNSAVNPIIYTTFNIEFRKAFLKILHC
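Tetracycline-induced HEK293 T-REx cells force-coupled to calcium signalling expressed D2; compounds were pin-added after a 10 s baseline, read kinetically 180 s, then an EC20 dopamine challenge followed with a further 180 s calcium read.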
D2 PAM-2: positive allosteric modulators of human D2 dopamine receptor. AID 624464. DiscoveRx D2 beta-arrestin cells, luminescence, 90 min; 100% = 57 uM dopamine signal. P14416. potentiation, % (test concentration not listed). hit rate 0.23% among 360,000; in the data active means potentiation above about 50%; inconclusive means mostly about 30% to 49%
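PathHunter beta-arrestin assay in DiscoveRx D2 cells. Compounds were added with an EC20 of dopamine (50 nM final) for 90 min at 37 deg C. Luminescence was read 1 h after detection reagent, with 57 uM dopamine as the EC100 control.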
D2 antagonist: antagonizes the human D2 dopamine receptor. inhibition, % at 10 µM. HEK293 TREx D2 cells, calcium flux, dopamine EC80. hit rate 2% among 340,000. P14416; in the data active means inhibition above about 30%; inactive means below that, where a call was filed
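Tetracycline-induced HEK293 TREx cells expressing D2 receptor forced-coupled to calcium signalling, loaded with no-wash calcium dye. Compounds added and calcium flux read 180 s, then dopamine added at EC80 and read a further 180 s.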
D2 ag-1: agonists of human D2 dopamine receptor; P14416; HEK293 T-REx D2 cells, calcium flux agonist mode; activation, % at 2 µM; hit rate 0.53% among 340,000; AID 485358;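 active means activation over 3 SD above normal in the single-dose calcium agonist read, cut at about 30% in these data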
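Agonism is scored from calcium flux in a force-coupled, inducible HEK293 cell line expressing D2, read kinetically for 180 s after compound addition against dopamine controls.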
D2 ag-2: agonists of human D2 dopamine receptor (beta-arrestin). activation, % (test concentration not listed). DiscoveRx PathHunter D2 beta-arrestin, luminescence, 90 min; 100% = 57 uM dopamine signal. P14416. hit rate 0.084% among 360,000; in the data active means activation above about 40%; inconclusive means between about 15% and that limit
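DiscoveRx PathHunter D2 beta-arrestin cells (2,100/well) attached overnight, then compound-stimulated 90 min at 37 C in HBSS/10 mM HEPES/0.1% Tween-20 buffer; beta-galactosidase complementation read by luminescence after 1 h at ambient temperature. Dopamine 57 uM final (EC100) as control.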
Of the large screens only hits and unclear results are named; the others gave an inactive call.

Cc1ccsc1C1NC(=O)c2ccccc2N1 (centres undefined)	D2 PAM-1 32.6
O=C(CCn1cnnn1)Nc1ccc(F)cc1	D2 antagonist 32
COc1ccc([N+](=O)[O-])cc1C(=O)C(=O)c1ccccc1	none
CCOc1ccc(C2C(C#N)=C(N)SC(N)=C2C#N)c(OCC)c1	D2 antagonist 31
CCOc1ccc2cc(S(=O)(=O)n3ccnc3C)ccc2c1	D2 PAM-1 37
CCOc1ccccc1CNC(=O)c1cnc2sc(N(CC)CC)nn2c1=O	none (no result: D2 PAM-2, D2 antagonist, D2 ag-1, D2 ag-2)
COc1ccccc1/C=C/C(=O)OCC(=O)Nc1ccc2c(c1)OCCO2	none
S=c1[nH]c(-c2ccccc2)cn1/N=C/c1ccc(Br)cc1	D2 antagonist 36
COc1cc(C(=O)Nc2c(C(=O)O)[nH]c3ccc(C)cc23)cc(OC)c1OC	D2 antagonist 34
CCCC(=O)N(c1ccc2oc(-c3ccccc3)c(C(=O)OCC)c2c1)S(=O)(=O)c1ccc(C)cc1	none (no result: D2 PAM-2, D2 antagonist, D2 ag-1, D2 ag-2)
O=C(O)CCC(=O)NNC(=O)CCC(=O)Nc1ccccc1	D2 antagonist 40
COc1ccc(CNC(=O)CSc2nnc(C)c3c(C)n(-c4ccccc4)nc23)c(OC)c1	none (no result: D2 PAM-2, D2 antagonist, D2 ag-1, D2 ag-2)
O=C(Oc1ccccc1Cl)c1ccc2c(=O)n3c(nc2c1)CCC3	none
CC(=O)N1C(C)(C)CC(=NOC(=O)c2ccccc2)CC1(C)C	none
O=C(Nc1c(C(=O)O)oc2ccccc12)c1ccc(C(F)(F)F)cc1	none (no result: D2 PAM-2, D2 antagonist, D2 ag-2)
Cc1ccc(-n2nc(C(=O)N(C)c3ccc(C)c(C)c3)c3c4ccccc4n(C)c3c2=O)cc1	none (no result: D2 PAM-2, D2 antagonist, D2 ag-2)
NC(=Nc1ccc(Cl)cc1)c1ccccc1	D2 antagonist 34
Cc1sc2nc3ccc(N4CCCCC4)nn3c(=O)c2c1C	D2 antagonist 37
Cn1c(=O)c2cc(C(=O)Nc3cccc(C#N)c3)sc2c2ccccc21	none (no result: D2 PAM-2, D2 antagonist, D2 ag-2)
C/C=C(/C)C(=O)Nc1cccc(C2=NOC3(C2)C[C@@H](C(N)=O)N(C(=O)CC(c2ccccc2)c2ccccc2)C3)c1 (some centres undefined)	D2 PAM-1 37, D2 antagonist 32
CCOc1ccc(N(C)C(CNS(=O)(=O)c2ccccc2)c2ccccc2)cc1 (centres undefined)	none (no result: D2 PAM-2, D2 antagonist, D2 ag-2)
CCOC(=O)N1CCC(NCCNC(=O)c2ccc(Cl)cc2)CC1	D2 antagonist 59
O=S(=O)(NCC(c1ccco1)N1CCN(c2ccccc2)CC1)c1ccccc1 (centres undefined)	none (no result: D2 PAM-2, D2 antagonist, D2 ag-1, D2 ag-2)
CSc1ccc(CNC(=O)C2CCN(c3nnc(-n4cccc4CNc4ccc(C)cc4)s3)CC2)cc1	none (no result: D2 PAM-2, D2 antagonist, D2 ag-2)
CCN(C(=O)c1c(-c2ccccc2Cl)noc1C)C1CCCCC1	D2 PAM-1 47
CCOc1cc(Br)cc(C2NC(=O)c3c(sc4c3CCN(C)C4)N2)c1O (centres undefined)	none (no result: D2 PAM-2, D2 antagonist, D2 ag-2)
Cc1ccc(C2CCN(C(=O)Nc3ccc(C)c(C)c3)C2)cc1 (centres undefined)	none (no result: D2 PAM-2, D2 antagonist, D2 ag-2)
CCOC(=O)c1c(C)n(C)c2ccc(OCC(O)CN3CCN(C)CC3)cc12 (centres undefined)	none
COc1ccc(NC(=O)c2cc3ccccc3o2)c(OC)c1	none (no result: D2 PAM-2, D2 antagonist, D2 ag-1, D2 ag-2)
CC(C)=CCN1CCN(Cc2cccn2-c2ccccn2)CC1CCO (centres undefined)	D2 antagonist 98.6
O=C(O)CCS(=O)(=O)c1ccccc1Cl	D2 antagonist 39
CCCCCOP(=O)(OCCCCC)C1(NS(=O)(=O)c2ccccc2)C=CC(=O)c2ccccc21 (centres undefined)	D2 PAM-2 90, D2 ag-2 inconclusive
CN(C)c1ccc(CNC(=O)Cc2ccc(NC(=O)N3CCCCc4ccccc43)cc2)cc1	none (no result: D2 PAM-2, D2 antagonist, D2 ag-2)
COc1ccc(NC(=O)N(C2CCCCC2)C2CCN(C(C)C)CC2)c(OC)c1	D2 antagonist 50 (no result: D2 PAM-1)
CN(C)C=NC(=O)c1cc(C(=O)c2ccc(F)cc2)c[nH]1	none
OC(COc1cccc2ccccc12)CN1CCN(c2ccccc2Cl)CC1 (centres undefined)	D2 antagonist 39
CCC(C)(C)NC(=O)Cn1c(=O)ccc2cc(S(=O)(=O)N3CCC(C)CC3)ccc21	none (no result: D2 PAM-2, D2 antagonist, D2 ag-2)
Cc1ccc(Cl)cc1N1CCN(CC(O)COCc2ccco2)CC1 (centres undefined)	D2 antagonist 97
CCN(C(=O)Cn1c(=O)oc2cc(S(=O)(=O)N3CCCCCC3)ccc21)c1cccc(C)c1	none (no result: D2 PAM-2, D2 antagonist, D2 ag-2)
CN(C)c1ccc(NC(=O)c2cccc(N3C(=O)C4C5C=CC(C5)C4C3=O)c2)cc1 (centres undefined)	D2 antagonist 36
NC(=O)COc1ncn(-c2ccccc2)n1	none
CN1CCN(c2oc(-c3ccccc3)nc2S(=O)(=O)c2ccc(Br)cc2)CC1	D2 antagonist 30.7
CCN1C(=O)c2ccccc2S(=O)c2ccc(C(=O)N3CCCCCC3)cc21 (centres undefined)	D2 antagonist 32
O=C(NCc1ccc(F)cc1)c1cc2sccc2n1Cc1ccc(F)cc1	D2 PAM-1 31.2 (no result: D2 PAM-2, D2 ag-2)
O=C(NCCCN1CCCC1=O)Nc1ccc([N+](=O)[O-])cc1	D2 antagonist 35
Cc1ccc(S(=O)(=O)N(C)C)cc1NC(=S)NCCc1ccccn1	D2 antagonist 34.1
Cc1cc2c(cc3c(SCc4ccccc4Cl)nnc(C)n32)o1	none (no result: D2 PAM-2, D2 antagonist, D2 ag-2)
CCCCCn1c(=O)[nH]c2cc(C(=O)NCc3ccc(C)cc3)ccc2c1=O	none (no result: D2 PAM-2, D2 antagonist, D2 ag-2)
CC(C)(C)c1ccc(C(=O)N2CCN(Cc3cc(=O)n4nc(-c5ccccc5F)sc4n3)CC2)cc1	none (no result: D2 PAM-2, D2 antagonist, D2 ag-2)
C/C(=N\NC(=O)c1ccc(C)cc1C)c1ccc2c(c1)Nc1ccccc1S2	D2 PAM-2 78, D2 ag-2 inconclusive
Cc1cc(C)c(C#N)c(N2CCN(CCOc3ccc(Cl)cc3)CC2)n1	D2 antagonist 121
O=C1C=C(Nc2ccc(F)cc2)c2ccccc2C1=O	D2 PAM-2 50
COc1ccc(CNC(=O)COC(=O)c2n[nH]c3ccccc23)cc1OC	D2 antagonist 30.3
CC1=C(C(=O)Nc2ccccc2C)C(c2ccccn2)n2nc(SCc3ccccc3F)nc2N1 (centres undefined)	none (no result: D2 PAM-2, D2 antagonist, D2 ag-2)
COc1ccc(CCN(C)C/C=C/c2ccccc2[N+](=O)[O-])cc1OC	D2 antagonist 57
Cc1cc(C)cc(NC(=O)C2CCN(S(=O)(=O)c3ccc4[nH]c(=O)ccc4c3)CC2)c1	D2 antagonist 31
CSc1ccc(CN2CCN(CC=C(C)C)C(CCO)C2)cc1 (centres undefined)	D2 antagonist 33
COc1ccc(CNC(=O)C2CCCN(S(=O)(=O)c3ccc(-n4cnnn4)cc3)C2)cc1 (centres undefined)	D2 antagonist 36
Cc1cc(Nc2cccc(Cl)c2)nc2ccc(NC(=O)COc3ccc(Cl)cc3)cc12	none (no result: D2 PAM-2, D2 antagonist, D2 ag-2)
O=C1CC(c2ccncc2)c2cc3c(cc2N1)OCO3 (centres undefined)	D2 antagonist 37
Cc1ccc(S(=O)(=O)N(C)C)cc1NC(=S)Nc1ccc2cn[nH]c2c1	D2 antagonist 43.0
CCOC(=O)c1c(C(=O)OCC)c(C)n(CCc2ccc(OC)c(OC)c2)c1C	D2 antagonist 33
CC(C)n1cc(C(=O)c2ccccc2O)cc(C#N)c1=O	none
COc1ccc(-c2nc3ccc([N+](=O)[O-])cc3[nH]2)cc1	none

High-throughput results (PubChem)
